TDP1 cell CPT: growth inhibition of DT40 Tdp1-/-;hTDP1 cells with camptothecin (screen for TDP1 inhibitors). Potency, µM (highest dose often 46.2 µM), for the others: at the highest dose activity change, negative = growth inhibition, actives largely listed as inhibitors. 420,000 tested, 12% active. AID 686979. chicken DT40 Tdp1-/-;hTDP1 cells + 20 nM CPT, ATP luminescence, 48 h; note: potency is the fitted concentration of half-maximal effect; nearly all actives have a fitted effect of over 55% in size
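Chicken DT40 Tdp1-/- cells complemented with human TDP1, 400 cells/well, exposed to compounds plus 20 nM camptothecin for at least 48 h at 37 C; viability read as ATP content by CellTiter-Glo luminescence.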
IL1B secr inh: inflammasome signaling inhibition, IL-1 beta readout; THP-1 LPS/ATP IL-1B secretion, AlphaLISA, 16 h; stronger effect = lower value; activity change, % at 57.5 µM; 360,000 tested, 4.7% active; in the data active = activity change below about -50%; inconclusive = mostly about -30% to -49%
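Secreted IL-1B measured by AlphaLISA bead assay after 16 h compound exposure of THP-1 cells; compounds (final up to 57.5 uM) added 1 h before LPS (250 ng/mL) and ATP (1.25 mM) stimulation; lower signal means less secretion.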
TDP1 cell noCPT: qHTS for Inhibitors of human tyrosyl-DNA phosphodiesterase 1 (TDP1): qHTS in cells in absence of CPT; Potency, µM (series often up to 46.2 µM), for inactives: at the top dose activity change, negative = growth inhibition, most hits filed as inhibitors; DT40 Tdp1-/- hTDP1 cells, no CPT, ATP luminescence, 48 h; 420,000 tested, 15% active; note: potency is the fitted concentration of half-maximal effect; nearly all actives have a fitted effect of over 55% in size
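Readout: luminescence from CellTiter-Glo after 30 min in the dark at RT. Cells: DT40 Tdp1-/- with stable hTDP1, 400/well. Exposure: compounds alone, ≥48 hr, 37 °C.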
HT1080 IDH1KD tx: HT-1080 IDH1 knockdown cell toxicity (counter line); HT-1080 IDH1 knockdown viability, ATP luminescence, 48 h; 360,000 tested, 2% active; Potency, µM (highest dose often 46.1 µM), for the others: top-dose activity, negative = toxicity, usual class: cytotoxic;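 note: potency is the fitted concentration of half-maximal effect; 0% = DMSO wells and -100% = cell-free medium wells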
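Cytotoxicity counter-line: IDH1KD HT-1080, 48 h, CellTiter-Glo. Curves classed by r2, magnitude and activity.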
HT1080-NT tox: kills 2HG-producing HT-1080-NT fibrosarcoma cells. HT-1080-NT fibrosarcoma viability, CellTiter-Glo ATP luminescence, 48 h. Potency, µM (doses to about 46.1 µM), without a hit: at the highest dose activity, negative = less viability, most hits filed as cytotoxic. 360,000 tested, 1.6% active. AID 686970;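 note: NT is the 2HG producing partner of a matched IDH1 knockdown line; potency is the fitted concentration of half-maximal effect; 0% = DMSO-treated cells and -100% = media-only wells without cells; nearly all actives have a fitted effect of over 55% in size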
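Luminescent CellTiter-Glo readout after 48 hours of compound exposure at 37 degrees C defined viability of HT-1080-NT cells. Activity was normalized to DMSO wells and cell-free media wells; concentration-response curves were fitted and assigned curve classes.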
* = called active by the depositor; ? = inconclusive; / = no result shown; ! = a repeat was not active; [ ] = dose if it differs, or a comment. The list is not random: actives were taken first. Their share in the collection is about 19%. Unless noted, calls come from the whole dose curve; as a rule, active = well fitted curve in the direction sought with a large enough effect; inconclusive = small, poorly fitted or top-dose-only effect, or another doubt; inactive = no such curve, though single readings can be large; an effect the other way counts as inactive or inconclusive. Unless noted, % is set by controls: 0 for no effect and ±100 for the full control effect.

SMILES	TDP1 cell CPT	IL1B secr inh	TDP1 cell noCPT	HT1080 IDH1KD tx	HT1080-NT tox
CC(C)CCNC(=O)Cn1c(=O)oc2cc(S(=O)(=O)N3CCc4ccccc43)ccc21	?	-1.3	?	-6.3%	-5.8%
Cc1ccc(C[N+](C)(C)C)o1	?	/	-11.7%	/	/
COc1cccc(N2CCN(c3c4c(nc5nncn35)CCC4)CC2)c1	23.1µM*	/	8.2µM*	/	/
CCCC1=Nc2cc(C(=O)NC3CCC(C)CC3)ccc2Sc2ccccc21 (configuration not stated)	6.51µM*	/	4.11µM*	/	/
Oc1ccc2c3c1OC1C(O)CC[C@]4(O)C(C2)N(CC2CCC2)CC[C@]314 (some centres not stated)	7.3%	/	0.1%	/	/
COC(=O)C1=C(c2cccc(C#N)c2)C[C@@H]2CC[C@H]1N2C(=O)NCCc1ccccc1	-24.0%	6.1	?	-3.4%	-22.3%
Cc1cnc(SCc2ccccn2)nc1C1CCCN(C(=O)c2cccc(-c3cccc(F)c3)c2)C1 (configuration not stated)	-6.8%[9.04 µM]	/	16.4µM*	/	/
CN1C2CC(OC(=O)C(CO)c3ccccc3)CC1C(O)C2 (configuration not stated)	8.6%	/	-7.1%	/	/
CC12CC[C@H]3[C@@H](CCC4(O)C[C@H](O)CCC34/C=N/NC(=O)c3ccccc3Cl)C1(O)CCC2C1=CC(=O)OC1 (some centres not stated)	0.9%	-5.6	-0.2%	-1.8%	3.5%
CN(C)c1ccc(CNC(=O)Cn2c(=O)oc3cc(S(=O)(=O)N4CCCCCC4)ccc32)cc1	11.6µM*	/	-28.3%	/	/
CC(C)Oc1cc(-n2c(=S)[nH]c3ccccc3c2=O)c(Cl)cc1Cl	?	28.6	16.4µM*	?	-27.1%
CCN(C[C@H]1N[C@@](C)(C(=O)OC)[C@H]2C(=O)N(Cc3ccccc3)C(=O)[C@@H]12)C(=O)Nc1ccc(C)cc1	-2.7%	5.5	?	4.3%	6.2%
O=C(c1ccncc1)N1CCC[C@@]2(CCN(Cc3nccs3)C2)C1	9.8%	/	-22.8%	/	/
COc1ccccc1N1CCN(S(=O)(=O)c2c(C)ccc3nsnc23)CC1	-21.0%	-17.0	?	?	-18.6%
CCOc1ccc(NC(=O)c2c(C)nn(Cc3ccccc3)c2Cl)cc1	0.3%	10.0	-4.5%	-10.9%	-11.2%
CCN(CC)P(=O)(c1n(CC)cc[n+]1CC)N(CC)CC	-0.7%	7.5	?	1.4%	0.6%
CSc1ccccc1C(=O)C1CCCN(Cc2ccccn2)C1 (configuration not stated)	3.3%	30.7	?	16.7%	-5.3%
C[C@@H]1CN(C2CCC(C#N)(c3ccc(F)cc3)CC2)CC[C@]1(C(=O)O)c1ccccc1 (some centres not stated)	6.5%	26.9	9.4%	0.8%	?
CCCC1=Nc2cc(C(=O)NCCc3ccc(OC)cc3OC)ccc2Sc2ccccc21	18.4µM*	/	?	/	/
COc1ccc(/C=C/C(=O)c2ccccc2)cc1COc1ccc(F)cc1	?	-52.4*	20.6µM*	?	?
O=C(Cc1ccc(S(=O)(=O)N2CCCC2)s1)N1CCN(c2ccc(F)cc2)CC1	?	0.0	?	-8.2%	-0.5%
CN(C(=O)CNC(=O)OCc1ccccc1)c1ccc(Br)cc1C(=O)c1ccccc1Cl	3.26µM*	-8.5	2.31µM*	?	?
O=C(Cc1cccs1)N1Cc2ccccc2-n2nncc2C1	-14.6%	83.7	?	7.0%	-0.3%
O=CN1CC2CC(C1)c1cccc(=O)n1C2 (configuration not stated)	1.6%	/	-4.5%	/	/
CC(C)c1ccc(NC(=O)Cn2c(=O)oc3cc(S(=O)(=O)N4CCCC4)ccc32)cc1	9.2µM*	/	?	/	/
SMILES	TDP1 cell CPT	IL1B secr inh	TDP1 cell noCPT	HT1080 IDH1KD tx	HT1080-NT tox
C[C@]12C=CC(=O)C=C1CC[C@@H]1[C@@H]2CC[C@@]2(C)[C@H]1CC[C@]2(C)O	?	/	18.8µM*	/	/
COc1cc(/C=C/c2nc3ccccc3c(=O)n2-c2cccc(O)c2)ccc1O	?	-22.5	18.4µM*	?	-24.1%
CN(C)[C@@H]1C(=O)C(C(N)=O)=C(O)[C@@]2(O)C(=O)C3=C(O)c4c(O)cccc4[C@@](C)(O)C3[C@H](O)C12 (some centres not stated)	?	17.6	18.4µM*	-0.1%	-17.2%
COc1cc2c(cc1OC)-c1c(OC)c(OC)c(OC)c3ccnc(c13)C2=O	4.11µM*	?	3.66µM*	1.9%	1.9%
Oc1ccccc1/C=N/[n+]1ccccc1	20.6µM*	4.4	18.4µM*	-1.1%	5.8%
N#Cc1ccccc1OCC(=O)N1CCN(CC(=O)Nc2ccc(F)cc2)CC1	-0.9%	9.6	-16.8%	-1.8%	3.4%
O=C(Cc1c(-c2ccccc2)nc2ccc(Br)cn12)N1CCCC1	-27.2%	38.7	?	11.5%	6.0%
CCCc1nn(C)c2c1C(c1ccncc1)C(C#N)=C(N)O2 (configuration not stated)	?	-2.8	29.1µM*	10.4%[9.24 µM]	2.9%
O=C(O)CCCc1ccc(N(CCCl)CCCl)cc1	0.461µM*	-1.3	0.651µM*	1.1%	-6.5%
CCOCN(C(=O)CCl)c1c(C)cccc1CC	?	-59.6*	?	4.0%	-5.4%
Cc1ccccc1-n1c(C)nc2ccsc2c1=O	-2.4%	-2.2	-6.8%	-3.0%	-11.1%
COc1ccc(CNC(=O)Cn2c(=O)oc3cc(S(=O)(=O)N4CCCC4)ccc32)cc1	18.4µM*	-6.2	?	-12.1%	-22.9%
CC12CCC3C(CCC4(O)CC(O)CCC34C=O)C1(O)CCC2C1=CC(=O)OC1 (configuration not stated)	10.3µM*	?	7.31µM*	1.46µM*	1.64µM*
CC(C)CCN(N=O)[C@@H](Cc1ccccc1)CN(N=O)[C@@H](Cc1ccccc1)CN(C)N=O	?	?	?	-23.4%	-7.1%
O=C(O)c1nn(Cc2ccc(Cl)cc2)c2ccccc12	3.0%	0.0	-20.9%	-13.7%	-3.8%
